High-throughput results (PubChem)
Shown are actives, neighbours in structure and some others; about 1.7% of the full set was active somewhere.
beta cell repl: MIN6 beta-cell proliferation induction; MIN6 cells proliferation, ATPlite luminescence, 48 h; cells starved in 0.2% serum; 100% = growth in 10% serum; AID 2380; proliferation, % at 10 µM; actives 0.29% (n = 330,000);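 active = compounds whose signal lies at least 3.5 SD above the mean of all wells on their plate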
TAG inh: reduces triacylglycerol accumulation in H9c2 cells; inhibition, % at 12.5 µM; Nile Red lipid (TAG) fluorescence; cells loaded with 200 µM oleic acid; actives 0.66% (n = 230,000);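 active = pattern-corrected inhibition of lipid staining of at least 50% with the nuclear-stain viability signal not falling by more than 50%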
CHT allo act: allosteric activators of human choline transporter CHT; Q9GZV3; B-score at 10 µM; CHT-expressing cells, membrane potential dye, choline EC20; stronger effect = higher value; LV-AA mutant CHT in HEK293 cells; AID 488977; actives 0.49% (n = 310,000);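 active = initial fluorescence not abnormally high and integrated response B-score, plate-corrected, over 3 SD above library mean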
Target sequence (Q9GZV3 whole entry, looked up): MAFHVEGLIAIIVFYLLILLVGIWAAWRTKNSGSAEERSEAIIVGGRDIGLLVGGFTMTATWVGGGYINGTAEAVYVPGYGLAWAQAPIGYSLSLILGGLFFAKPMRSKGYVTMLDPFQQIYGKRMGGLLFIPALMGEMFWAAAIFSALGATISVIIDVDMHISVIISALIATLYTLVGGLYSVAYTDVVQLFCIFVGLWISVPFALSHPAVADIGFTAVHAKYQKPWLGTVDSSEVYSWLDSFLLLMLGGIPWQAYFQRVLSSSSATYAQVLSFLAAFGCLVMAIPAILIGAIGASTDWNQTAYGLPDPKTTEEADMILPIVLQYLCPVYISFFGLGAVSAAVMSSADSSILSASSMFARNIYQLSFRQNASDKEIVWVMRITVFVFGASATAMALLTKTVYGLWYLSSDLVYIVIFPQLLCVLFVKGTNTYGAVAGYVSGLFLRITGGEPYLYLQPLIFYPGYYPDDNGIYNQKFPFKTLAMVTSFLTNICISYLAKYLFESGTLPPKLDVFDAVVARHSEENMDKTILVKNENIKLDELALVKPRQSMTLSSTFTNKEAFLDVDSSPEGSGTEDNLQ
CHT inh: inhibitors of human choline transporter CHT; actives 0.86% (n = 310,000); CHT-expressing cells, membrane potential dye, choline response; stronger effect = lower value; B-score at 10 µM; Q9GZV3;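 active = B-score over 3 SD under the library average, and starting fluorescence ratio not unusually high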;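 also: choline stimulus applied at its EC90 after an EC20 pre-addition; B-score computed on integrated fluorescence ratio after choline addition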
CHT act confirm: human CHT activation, confirmatory screen | shares compounds with CHT allo act | CHT-expressing cells, membrane potential dye fluorescence (FDSS); % of choline EC20–EC90 response window; HEK293 expressing CHT LV-AA mutant; choline added at its EC20 | activation, % at 10 µM | actives 91% (n = 2,500) | AID 504833;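 active = primary screen active, with duplicate mean activation above negative control mean plus 3 SD, cut at about 11% in these data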
HEK293 MP dye: activity in parental HEK293 cells lacking CHT | shares compounds with CHT allo act | membrane potential dye fluorescence (FDSS); measured after EC20 choline addition | actives 62% (n = 2,500) | AID 623908 | ratio readout change at 10 µM, hits read low;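 active = duplicate-averaged ratio beyond 3 SD from buffer wells, up or down, though filed actives are nearly all decreases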
Numbers stand for hits; n = inactive; x = not tested or not shown.

SMILES | beta cell repl | TAG inh | CHT allo act | CHT inh | CHT act confirm | HEK293 MP dye
C#CC[N+]1(CC#Cc2ccc(C#CC[N+]3(CC#C)CCOCC3)cc2)CCOCC1 | n | n | n | n | 38 | -41
Cc1cc(NS(=O)(=O)c2ccc(NC(=O)c3cnc4scc(C)n4c3=O)cc2)nc(C)n1 | n | n | 6.2 | n | 33 | -27
Cn1c(=O)c([N+](=O)[O-])c(NCc2ccc3c(c2)OCO3)c2ccccc21 | n | n | n | n | x | x
COc1ccc(/C=C2\N=C(C)OC2=O)cc1[N+](=O)[O-] | n | n | n | n | x | x
CC(C)(C)C(=O)Nc1cc(S(=O)(=O)Nc2ccc(Cl)cc2)ccc1Cl | n | x | n | n | x | x
CCCc1c(CC)c(=N)c2ccccc2n1C | n | x | 7.54 | n | 63.7 | -58.1
COc1cc(/C=N/NC(=O)c2ccncc2)c([N+](=O)[O-])cc1OC | n | x | n | n | x | x
O=C1c2ccccc2C2N1CCCN2C(=O)c1sc2ccccc2c1Cl (centres undefined) | x | n | x | x | x | x
c1cncc(-c2nc(NCCCn3ccnc3)c3ccccc3n2)c1 | n | n | n | n | x | x
CNC[C@H]1OCc2ccccc2-c2ccccc2C(=O)N([C@@H](C)CO)C[C@H]1C | x | n | x | x | x | x
COc1ccc(NS(=O)(=O)c2cccc(-c3nnc4n3CCCCC4)c2)cc1 | n | n | n | n | 18 | n
Cc1ccc(-c2c(C(=O)N(C)Cc3ccccc3)oc(=O)c3ccccc23)cc1 | n | x | n | n | 32 | n
Cc1ccc(C(=O)N/N=C\c2ccccn2)cn1 | n | n | n | n | 40 | -38
Cc1cc(C)cc(-n2c(C)c3c(C)nnc(C)c3c2C)c1 | n | x | n | n | 43 | -28
NS(=O)(=O)c1ccc(CNC(=O)c2cc(-c3cccnc3)nc3ccc(Br)cc23)cc1 | n | n | n | n | x | x
CCOc1ccc(C(=O)NCC(=O)NC(C)CCc2ccccc2)cc1OCC (centres undefined) | n | n | n | n | x | x
CC(C)N1CCN(Cc2cc(F)ccc2-n2cccn2)CC1CCO (centres undefined) | n | n | n | n | x | x
CC(Cc1n[nH]c(=S)n1N)c1ccccc1 (centres undefined) | n | x | n | n | x | x
Cc1ccccc1-n1nc(CSc2nc3ccccc3[nH]2)c(-c2ccccc2)c1N | n | x | n | n | 35.0 | n
CCN(c1ccccc1)S(=O)(=O)c1ccc(Cl)c(NC(=O)CSc2n[nH]c(N)n2)c1 | n | n | n | n | x | x
CCOC(=O)c1[nH]c(C)c(C(=O)Nc2cc(Cl)ccc2C)c1C | n | x | n | n | x | x
Cc1nnc(C)c2c(C)n(-c3ccc4ncccc4c3)c(C)c12 | n | n | n | n | 41 | -46
Cc1ccn2cc(-c3cccc(NS(C)(=O)=O)c3)nc2c1 | n | n | 6.3 | n | 35 | -42
Nn1c(SCC(=O)Nc2ccccc2F)nnc1C1CCCCC1 | n | x | n | n | x | x
Cc1ccc(Cn2c(SCCN3CCCCC3)nc3c2c(=O)n(C)c(=O)n3C)cc1 | n | n | n | n | 49 | -44
SMILES | beta cell repl | TAG inh | CHT allo act | CHT inh | CHT act confirm | HEK293 MP dye
CCN(CC)c1ccc(CN(C(=O)c2cccs2)C2CCS(=O)(=O)C2)cc1 (centres undefined) | n | x | n | n | x | x
O=[N+]([O-])c1ccc(C[n+]2cccc(O)c2)cc1 | n | n | n | n | x | x
CC1CCN(C(=O)COc2ccc(S(=O)(=O)N3CCOCC3)cc2)CC1 | n | n | n | n | x | x
O=C(NC(=S)N(Cc1ccccc1)c1ccccn1)C1CC1 | n | x | n | n | x | x
COc1ccc(CCN=C(N)Nc2nc(C)cc(C)n2)cc1 | n | n | 6.5 | n | 50 | -41
CCN(CC)CCNC1=NCCn2c1cc1cc(OC)ccc12 | n | n | 8.15 | n | 60.3 | -50.9
Cc1cc(NC(=O)CSc2ccc3nnc(-c4cccs4)n3n2)no1 | n | n | 9.9 | n | 22 | -33
CC(NC(=O)CN1C(=O)NC2(CCCCC2)C1=O)c1ccc(S(N)(=O)=O)cc1 (centres undefined) | x | n | x | x | x | x
c1ccc2c(c1)nc(N1CCOCC1)c1nncn12 | n | n | n | n | x | x
CN(C)CCNc1ncnc2ccccc12 | n | x | n | n | 18.3 | -52.5
COC(=O)c1ccc2c(=O)n(CCCN3CCOCC3)c(=S)[nH]c2c1 | n | x | n | n | 23.7 | -39.8
CCC(C)NC(=O)CCC(=O)Nc1ccc2nc(N3CCOCC3)cc(C)c2c1 (centres undefined) | n | n | 7.9 | n | 59 | -59
CC(C)Cc1ccc(C(C)C(N)=NCCc2ccccc2)cc1 (centres undefined) | n | x | 13 | n | n | n
COC(=O)c1ccccc1NC(=O)c1cc[n+](C)cc1 | n | n | n | n | 60 | -55
COc1cc(CNCCc2ccccc2F)ccc1OCc1ccc(Cl)nc1 | n | x | n | n | x | x
Cc1cccc(NC(=S)N=Nc2c(O)[nH]c3ccccc23)c1 | n | n | 9.5 | n | n | n
CSc1ccccc1C(=O)N(C)C(c1ccccc1)c1ccccc1 | n | x | n | n | 45 | n
OC[C@@H]1CN(Cc2ccc(-c3ccccc3)cc2)C[C@H](n2cnc3c(NCc4ccco4)ncnc32)O1 | x | n | x | x | x | x
CCOC(=O)c1nc2cc3n(c(CC(C)C)c-2c1C)CC(C)=C3C | n | n | n | n | 44 | -40
O=C1c2ccccc2C(=O)N1CCCCSc1nc2ccccc2c(=O)n1CCCN1CCOCC1 | n | n | n | n | 35 | n
CN1CCc2c(sc(NC(=O)c3ccc(S(=O)(=O)N4CCOCC4)cc3)c2C(N)=O)C1 | n | n | 6.6 | n | 67 | -63
CNS(=O)(=O)c1cccc(C(=O)NCC(c2cccs2)N2CCOCC2)c1 (centres undefined) | n | n | n | n | x | x
CN(Cc1ccccc1)c1nc2c(c(=O)n(C)c(=O)n2C)n1CCCc1ccccc1 | n | n | 8.67 | n | 25.4 | n
CCOc1ccc(C(=O)Nc2ccc(S(=O)(=O)N3C[C@@H]4C[C@@H](C3)c3cccc(=O)n3C4)cc2)cc1 | n | x | x | x | x | x
CC(C(=O)N1CCc2ccccc2C1)N1C(=O)c2ccccc2C1=O (centres undefined) | n | n | n | n | x | x
SMILES | beta cell repl | TAG inh | CHT allo act | CHT inh | CHT act confirm | HEK293 MP dye
CCCCCCn1c(CN2CCN(C)CC2)nc2c1c(=O)n(C)c(=O)n2C | n | n | 9.47 | n | 60.8 | -46.3
CCc1noc(C)c1C(=O)Nc1cccc2ncccc12 | n | n | n | n | x | x
CCOC(=O)c1c(C)nc(C)c2c(=O)oc3ccccc3c12 | n | n | n | n | x | x
Cn1c(C(=O)NCCCN2CCCC2=O)cc2c(=O)n(C)c3ccccc3c21 | n | x | n | n | 27.3 | -31.6
CC1=NN(S(=O)(=O)c2ccc(C)cc2)C(=O)c2ccccc2O1 | n | n | n | n | x | x
Cc1cc(C)n2c(Br)c(CN3CCCC(C)C3)nc2n1 (centres undefined) | n | n | 6.55 | n | 28.8 | -51
